The list is not random: actives were taken first. Their share in the collection is about 17%.
TGFb SMAD3 inh: qHTS for Inhibitors of TGF-b | HepG2 CAGA-GFP TGF-b/SMAD3 reporter, GFP fluorescence, 18 h; TGF-beta stimulated, 500 pg/mL final | Potency, µM (top dose mostly 46.1 µM), hits mostly inhibitors | hit rate 1.2% among 410,000 | AID 588855, 2011; also: nearly all actives have a fitted effect of over 65% in size
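Read-out: total well GFP (ex488/em500-530) summed from mean per-cell fluorescence. Cells: HEPG2 CAGA-GFP, 1% FBS DMEM, 18 h at 37 degrees C with 500 pg/mL final TGF-beta. Unstimulated wells served as the full-inhibition control; stimulated DMSO wells = 0%.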
S2 tox: Viability Counterscreen for Primary qHTS for Inhibitors of ATXN expression. S2 cells (HEK-293 line with an ATXN2-luciferase reporter) viability, CellTiter-Fluor protease fluorescence, 24 h. Potency, µM (highest dose often 56.7 µM), usual class: cytotoxic. hit rate 0.49% among 400,000. AID 651635, 2014; also: nearly all actives have a fitted effect of over 40% in size
TDP1 cell CPT: qHTS for Inhibitors of human tyrosyl-DNA phosphodiesterase 1 (TDP1): qHTS in cells in presence of CPT. hit rate 12% among 420,000. Potency, µM (highest dose often 46.2 µM), hits mostly inhibitors. chicken DT40 Tdp1-/-;hTDP1 cells + 20 nM CPT, ATP luminescence, 48 h; also: nearly all actives have a fitted effect of over 55% in size
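Chicken DT40 Tdp1-/- cells stably complemented with human TDP1 were seeded at 400 cells/well in medium containing 20 nM camptothecin, exposed to pin-transferred compounds, and grown at 37 °C for at least 48 hr. Viability was read as ATP luminescence.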
ATXN2 expr inh: Primary qHTS for Inhibitors of ATXN expression; HEK-293 ATXN2-luciferase reporter, luminescence, 24 h; Potency, µM (series often up to 57 µM), hits mostly inhibitors; hit rate 0.72% among 360,000; also: nearly all actives have a fitted effect of over 55% in size
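ATXN2-luciferase reporter cells (luciferase flanked by upstream and downstream ATXN2 gene portions) were treated 24 h at 37 °C with compounds at up to 57 uM. SteadyGlo luminescence gave expression; GF-AFC fluorescence gave viability.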
HepG2 viability: qHTS for Inhibitors of TGF-b: Cytotox Counterscreen. HepG2 CAGA-GFP viability, ATP luminescence, 18 h. Potency, µM (series often up to 46.1 µM), hits mostly cytotoxic. AID 588856, 2011. hit rate 0.76% among 410,000
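CellTiter-Glo luminescence gave cytotoxicity after 18 hours at 37 degrees C. The cells were HepG2 CAGA-GFP in 1% FBS DMEM, stimulated with 500 pg/mL TGF-beta after compound addition. %Activity was normalised to no-cell wells (complete cell-killing) and DMSO (no toxicity), and curves were fitted and classified.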
TDP1 cell noCPT: qHTS for Inhibitors of human tyrosyl-DNA phosphodiesterase 1 (TDP1): qHTS in cells in absence of CPT | DT40 Tdp1-/- hTDP1 cells, no CPT, ATP luminescence, 48 h | Potency, µM (highest dose often 46.2 µM), most hits filed as inhibitors | hit rate 15% among 420,000; also: nearly all actives have a fitted effect of over 55% in size
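A cellular qHTS used chicken DT40 cells lacking endogenous Tdp1 but carrying stably transfected human TDP1. Compounds were applied without camptothecin, and cell growth kinetics were judged by ATP-dependent luminescence after ≥48 hr.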
Hits are given with their value; - = inactive; ? = inconclusive; . = no result given. Calls follow the shape of the dose curve; as a rule, active = well fitted curve in the direction sought with a large enough effect; inconclusive = small, poorly fitted or top-dose-only effect, or another doubt; inactive = no such curve, though single readings can be large; an effect the other way counts as inactive or inconclusive.

SMILES	TGFb SMAD3 inh	S2 tox	TDP1 cell CPT	ATXN2 expr inh	HepG2 viability	TDP1 cell noCPT
CN(C)CCCNC(=O)c1cc2sc3ccccc3c2s1	-	.	?	-	20µM	?
CC1(Cc2ccc(Cl)cc2)C(=O)Nc2ccc(S(=O)(=O)NC3CCCCC3)cc21 (configuration not stated)	?	?	?	?	-	?
O=C(Nc1ccc2nc(SCC(=O)N3CCCC3)sc2c1)c1cccc(F)c1	-	.	21µM	.	-	15µM
C/C=C/C(=O)N1CC2(CC(c3cccc(NC(=O)COc4ccc(Cl)cc4)c3)=NO2)C[C@@H]1C(N)=O (some centres not stated)	-	-	?	-	-	-
COc1ccc(S(=O)(=O)N2CCCCCC2)cc1NC(C)C(=O)Nc1ccc(NC(C)=O)cc1 (configuration not stated)	-	-	?	-	-	?
Cc1ccc2c(c1)c1c3n2CCN(CCC#N)C3CCC1 (configuration not stated)	-	-	?	.	-	-
COc1cccc(NC(=O)CSc2nccn2C2CCCC2)c1	-	.	-	.	-	?
CCC(C=C[C@@H]1OC(=O)C=C[C@H]1C)=C[C@H](C)CC=CC(C)=C[C@@H](C)C(=O)[C@@H](C)[C@H](O)[C@@H](C)CC(C)=CC(=O)O	.	.	.	0.128µM	.	.
NC(=O)c1ccc(-c2nc(-c3ccc4c(c3)OCO4)c(-c3ccccn3)[nH]2)cc1	.	.	21µM	-	.	19µM
CC(C)Sc1ncc(Cl)c(C(=O)N(Cc2ccc(F)cc2)C2CCS(=O)(=O)C2)n1 (configuration not stated)	-	-	?	-	-	23.1µM
C[C@H](NC(=O)C(=O)Nc1ccccc1C(C)(C)C)C(=O)N[C@@H](CC(=O)O)C(=O)COc1c(F)c(F)cc(F)c1F	.	.	.	-	.	.
Cc1c(O)ccc(/C=N/Nc2ncccc2[N+](=O)[O-])c1O	-	-	?	-	-	?
O=C(CSc1ncc(-c2ccc(F)cc2)n1Cc1ccco1)Nc1nccs1	-	-	?	-	-	21µM
COc1ccc(-c2nc3oc4cc(OC)ccc4c(=O)c3c(=O)n2Cc2ccco2)cc1	-	-	?	-	-	23µM
Cc1ccc(NC(=O)N2CCc3cc(S(=O)(=O)N4CCC(C)CC4)ccc32)cc1	.	.	-	.	-	-
Cc1ccc2nc(-c3ccc(N4C(=O)CC(N5CCN(CCO)CC5)C4=O)cc3)sc2c1 (configuration not stated)	?	?	?	-	-	15µM
CC1=C[C@@H]2[C@@H]([C@@H](O)C[C@@]3(C)[C@H]2C[C@@H](C)[C@]3(O)C(=O)CO)[C@@]2(C)Cc3cnn(-c4ccccc4)c3C=C12	.	.	.	-	.	.
O=C(c1cccc(-c2ccco2)c1)N1CCCC(N2CCN(c3ccc(F)cc3)CC2)C1 (configuration not stated)	-	-	?	-	-	?
COc1cccc(Cn2cnc(-c3ccccc3OC)c2C2CC2)c1	.	?	?	?	.	20.6µM
CCC(=O)N/C(=N\OCc1ccc(F)cc1)c1nonc1NC(=O)CC	-	-	-	-	-	-
CC(C)(C)c1cc(NCCCn2ccnc2)n2ncc(-c3ccccc3)c2n1	?	-	-	-	-	?
CN(Cc1ccco1)c1ncnc2ccc(-c3ccc4c(ccn4C)c3)cc12	?	-	.	-	-	.
COc1ccc(C(=O)N(Cc2ccccc2)Cc2ccc(OC)c(COc3ccc(NC(C)=O)cc3)c2)cc1	.	.	?	.	.	22.4µM
CCOCCn1ccc2c(OCC(=O)NCc3ccccc3)cccc2c1=O	-	-	-	-	-	-
Cc1cccc(OCC(=O)NNC(=O)c2cc3ccccc3oc2=O)c1	?	-	-	-	3.2µM	-

From PubChem
